# Experimental data as given in article PMC5540273 (PLoS ONE, 2017).
# Tests used:
# Conditions in all cases: concentration: 1 μM, replicates: in singlicate; n = 1
# [1] = test system: T1, HASPIN
# T1 construct: gene GSG2
# [2] = test system: HCK
# [3] = test system: HIPK1
# [4] = test system: HIPK2
# [5] = test system: HIPK3
# [6] = test system: HIPK4
# [7] = test system: HPK1
# [8] = test system: HUNK
# [9] = test system: ICK
# [10] = test system: IGF1R
# 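Also: KINOMEscan kinase panel screen.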
Compound,%Inh [1],%Inh [2],%Inh [3],%Inh [4],%Inh [5],%Inh [6],%Inh [7],%Inh [8],%Inh [9],%Inh [10]
CN(c1ccc(NC(=O)Nc2cccc(Cl)c2)cc1)c1ccnc(N)n1.Cl [GW830707],32%,0%,0%,18%,0%,79%,0%,51%,7%,0%
N#CC1(c2cccc(C(=O)Nc3cccc(Oc4ccc5nc(NC(=O)C6CC6)sc5n4)c3)c2)CC1,38%,98.3%,6%,0%,0%,78%,40%,32%,0%,0%
O=C(Nc1n[nH]c2cc(-c3cccs3)ccc12)C1CC1 [SB-731284],0%,0%,37%,4%,63%,6%,0%,0%,78%,0%
CC(=O)Nc1cn2nc(Oc3cccc(NC(=O)c4cccc(C(F)(F)F)c4)c3)ccc2n1,0%,98.2%,35%,0%,0%,19%,59%,43%,0%,8%
Cc1nn2c(=O)cc(N3CCO[C@H](C)C3)nc2n1Cc1cccc(Cl)c1Cl [GSK2373693],3%,22%,10%,30%,78%,0%,25%,0%,15%,10%
Cc1cc(-c2ccnc(Nc3cccc(C#N)c3)n2)cc(C)c1O [GSK1440913],60%,0%,98.3%,98.9%,98.2%,88%,65%,43%,79%,0%
O=C(Nc1n[nH]c2nc(-c3cccc(O)c3)ccc12)C1CC1 [SB-711805],45%,15%,57%,27%,31%,7%,0%,0%,53%,0%
Nc1ncc(-c2cn[nH]c2)c2scc(-c3ccc4c(c3)CCN4C(=O)Cc3ccccc3)c12 [GSK2593067],0%,92.6%,0%,1%,4%,0%,94%,0%,0%,4%
Cc1ccccc1CC(=O)N1CCc2cc(-c3cn(C)c4ncnc(N)c34)ccc21 [GSK2603346],0%,13%,0%,0%,1%,0%,74%,0%,0%,0%
Cl.Cl.NC(CNC(=O)c1cc(Br)c(-c2ccnc3[nH]ccc23)s1)c1ccccc1 (stereo not drawn) [GSK1322949],92.6%,0%,65%,68%,73%,97.3%,69%,0%,0%,0%
COc1cc(Nc2ccnc3cc(-c4ccncc4)ccc23)cc(OC)c1OC.Cl [GW494610],40%,83%,0%,0%,13%,0%,0%,52%,0%,0%
CN(C)CCNS(=O)(=O)c1ccc(-c2ccnc3[nH]ccc23)cc1 [GSK977620],84%,0%,82%,82%,90.5%,43%,42%,0%,5%,2%
COC(=O)Nc1nc2cc(Oc3ccc(NC(=O)Nc4cccc(SC)c4)cc3)ccc2[nH]1.Cl [GW697999],0%,12%,5%,0%,1%,36%,30%,28%,0%,5%
CNc1nccc(-c2ccc3c(N)n[nH]c3c2)n1 [GSK2206003],93%,0%,34%,0%,37%,42%,55%,0%,0%,22%
Fc1cc(Cl)ccc1Nc1ccnc2cc(-c3ccc(CN4CCOCC4)o3)ccc12 [GW560109],0%,96.7%,0%,0%,26%,0%,27%,62%,0%,12%
Cc1cc(-c2c(-c3ccc(F)cc3)ncn2CCCN2CCOCC2)nc(N)n1 [SB-222517],0%,27%,44%,0%,18%,0%,12%,0%,0%,10%
Cl.Cl.NCC(NC(=O)c1cc(-c2cccnc2)c(-c2ccnc3[nH]ccc23)s1)c1ccccc1 (stereo not drawn) [GSK1323434],96.4%,0%,69%,67%,86%,64%,59%,0%,4%,0%

Compound,%Inh [1],%Inh [2],%Inh [3],%Inh [4],%Inh [5],%Inh [6],%Inh [7],%Inh [8],%Inh [9],%Inh [10]
Nc1ncc(-c2ccc3nccc(-c4ccncc4)c3c2)cc1S(=O)(=O)N1CCCCC1 [GSK1693850],80%,0%,42%,0%,20%,57%,50%,82%,16%,10%
COc1cccc(CC(=O)N2CCc3cc(-c4cn(C)c5ncnc(N)c45)ccc32)c1 [GSK2608899],0%,0%,0%,0%,22%,56%,55%,3%,6%,17%
CN(C)CCOc1ccc(-c2cc(-c3ccc(Cl)c(O)c3)c(-c3ccncc3)[nH]2)cc1.Cl.Cl [SB-684387],18%,51%,2%,0%,1%,4%,39%,0%,0%,0%
Cl.O=C(Nc1ccc(Oc2ccc3[nH]c(NC(=O)c4ccco4)nc3c2)cc1)Nc1cc(C(F)(F)F)ccc1F [GW683134],0%,58%,0%,0%,11%,88%,40%,0%,0%,17%
CC(C)c1nc(-c2ccc(F)c(NS(=O)(=O)c3c(F)cccc3F)c2)c(-c2ccnc(Nc3ccc(N4CCOCC4)nc3)n2)s1 [GSK1804250],18%,98.4%,17%,0%,30%,72%,56%,7%,0%,8%
c1ccc(Oc2ccc(Nc3ccnc4cc(-c5ccc(CN6CCCCC6)o5)ccc34)cc2)nc1 [GW567143],6%,79%,0%,0%,8%,0%,20%,0%,0%,15%
CCn1cnc2c(NCc3ccccc3)ncnc21 [SKF-96418],10%,9%,27%,9%,33%,33%,0%,48%,0%,0%
Cc1ccc(O)cc1Nc1ccnc2cc(-c3ccc(CN4CCCCC4)o3)ccc12 [GW557777],0%,99.4%,0%,0%,0%,0%,37%,32%,0%,0%
COc1cccc(NC(=O)NCCNc2ccnc(Nc3ccc(F)cc3)n2)c1 [GSK1379879],0%,0%,0%,0%,7%,0%,34%,11%,10%,0%
Nc1cccc(-c2ccc3c(N)n[nH]c3c2)c1 [GSK2193613],90.5%,0%,0%,0%,100%,0%,48%,23%,0%,8%
Nc1ncnc2scc(-c3ccc(NC(=O)Cc4cc(F)ccc4F)cc3)c12.O=C(O)C(F)(F)F [SB-731254-M],0%,66%,18%,23%,26%,2%,44%,0%,12%,0%
CN(c1ccc(F)c(NC(=O)c2cccc(OC(C)(C)C#N)c2Cl)c1)c1ccc2nc(NC(=O)C3CC3)sc2n1,27%,90%,0%,0%,0%,0%,0%,1%,0%,0%
Cc1cccc(Nc2nc(NCCN)ncc2C(N)=O)c1 [GSK1292139],56%,25%,0%,0%,7%,0%,85%,0%,13%,0%
CCOc1nccc(-c2c(-c3ccc(F)cc3)ncn2C2CCNCC2)n1 [SB-249175],0%,0%,59%,44%,44%,6%,12%,0%,65%,0%
Cc1ccc(-c2ccc3occ(-c4ccc(S(C)=O)cc4)c3c2)nn1 (stereo not drawn),42%,0%,42%,2%,0%,0%,0%,0%,0%,0%
COc1cccc(-c2nc(-c3ccccc3)[nH]c2-c2ccncc2)c1 [SB-610250],66%,0%,0%,0%,15%,7%,43%,31%,3%,16%
